HTT cytoprotect: cytoprotection in Huntington HTT-Q103 PC12 cell model; PC12 HTT-Q103 induced, cytoprotection, ATP luminescence, 40 h; Potency, µM (series often up to 56.4 µM), actives largely listed as activators; hit rate 0.14% among 230,000; AID 1471; note: nearly all actives have a fitted effect of over 45% in size
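Readout: ATPlite luminescence (ATP level). Model: stable PC12, inducible Htt exon1 Q103-GFP. Inducer: tebufenozide, 100 nM final. Compounds: dose series. No G418 in medium.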
HPGD block: HPGD (human) dehydrogenase inhibition; Potency, µM, usual class: inhibitors; purified HPGD, NADH fluorescence kinetic, PGE2 substrate; P15428; hit rate 4.3% among 150,000; active = well fitted inhibition curve with a large enough effect, not every such curve was filed as active; inconclusive = small, poorly fitted or top-dose-only effect, or another doubt; inactive = no such curve, though single readings can be large or run the other way
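NADH formation kinetics: reaction with 30 uM PGE2 and 1 mM NAD+ (final), 20 nM enzyme, Tris-HCl pH 8 with Tween 20, after 15 min compound preincubation at room temperature. Fluorescence change, last versus first of five reads.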
CBFb-RUNX1 inh: CBF-beta/RUNX1 interaction disruption; AlphaScreen CBFb-His/RUNX1-biotin binding, biochemical; Potency, µM (series often up to 59.8 µM), most hits filed as inhibitors; 230,000 tested, under 10 active
Target sequence (Q01196 whole entry, looked up): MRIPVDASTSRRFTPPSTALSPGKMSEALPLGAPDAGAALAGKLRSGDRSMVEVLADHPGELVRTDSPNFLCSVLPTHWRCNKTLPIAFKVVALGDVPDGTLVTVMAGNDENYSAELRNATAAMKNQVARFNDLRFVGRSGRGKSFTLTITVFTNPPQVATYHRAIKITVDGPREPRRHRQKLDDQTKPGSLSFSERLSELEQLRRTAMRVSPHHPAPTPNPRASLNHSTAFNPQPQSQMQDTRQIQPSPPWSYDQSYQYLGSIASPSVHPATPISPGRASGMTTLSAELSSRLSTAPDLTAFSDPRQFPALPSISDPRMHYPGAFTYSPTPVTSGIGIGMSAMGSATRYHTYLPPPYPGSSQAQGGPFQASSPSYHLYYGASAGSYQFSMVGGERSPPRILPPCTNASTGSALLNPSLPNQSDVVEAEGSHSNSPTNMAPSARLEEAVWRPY
Target sequence (Q13951 whole entry, looked up): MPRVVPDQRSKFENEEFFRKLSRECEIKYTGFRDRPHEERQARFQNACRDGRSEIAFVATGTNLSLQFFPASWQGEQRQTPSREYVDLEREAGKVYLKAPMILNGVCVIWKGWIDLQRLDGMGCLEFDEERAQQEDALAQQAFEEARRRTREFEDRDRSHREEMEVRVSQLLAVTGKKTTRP
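Bead-based AlphaScreen assay; binding partners His-tagged CBF-beta and biotinylated RUNX1 at 30 nM each. Compound exposure 15 min after a 20-min protein preincubation; bead step 90 min; all steps at room temperature.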
ALDH1A1 inh: inhibitors of human aldehyde dehydrogenase 1A1; P00352; Purified ALDH1A1, NADH fluorescence, propionaldehyde substrate; Potency, µM (doses to about 75.3 µM), most hits filed as inhibitors; hit rate 7.3% among 220,000; AID 1030; active = well fitted inhibition curve with a large enough effect, not every such curve was filed as active; inconclusive = small, poorly fitted or top-dose-only effect, or another doubt; inactive = no such curve, though single readings can be large or run the other way
HttQ103 aggreg: mutant huntingtin aggregation inhibition | Potency, µM (top dose mostly 46.1 µM), most hits filed as inhibitors | AID 1688 | PC12 HttQ103-GFP aggregates, Acumen cytometry, 40 h | hit rate 1.1% among 220,000; note: nearly all actives have a fitted effect of over 60% in size
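Ecdysone-promoter PC12 model expressing HTT exon 1 Q103 fused to GFP, induced by tebufenozide at 100 nM final. Compounds titrated; aggregates sized 1–25 µm scored on a 488 nm laser cytometer.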
KDM4E inh: inhibitors of human JMJD2E histone demethylase | B2RXH2 | JMJD2E catalytic domain, FDH-coupled NADH fluorescence (FDH is formaldehyde dehydrogenase) | Potency, µM (series often up to 57.1 µM), usual class: inhibitors | hit rate 1.6% among 230,000 | AID 2147; active = well fitted inhibition curve with a large enough effect, not every such curve was filed as active; inconclusive = small, poorly fitted or top-dose-only effect, or another doubt; inactive = no such curve, though single readings can be large or run the other way; note: nearly all actives have a fitted effect of over 50% in size
Each line names hits and unclear results; the compound was inactive in the other large screens. Sampled rows, rich in hits. Any-hit rate of the full collection: about 9.8%. Unless noted, calls come from the whole dose curve; as a rule, active = well fitted curve in the direction sought with a large enough effect; inconclusive = small, poorly fitted or top-dose-only effect, or another doubt; inactive = no such curve, though single readings can be large; an effect the other way counts as inactive or inconclusive.

COC(=O)c1ccc(NC(=O)c2cccc(C)c2[N+](=O)[O-])cc1	ALDH1A1 inh inconclusive (no result: HPGD block)
Cc1ccc(S(=O)(=O)c2nc(S(C)(=O)=O)sc2N(C)C)cc1	none
CCN(CC)C(=O)c1cc2cc([N+](=O)[O-])ccc2s1	HPGD block 28µM
O=C(O)CSc1ncnc2c1oc1ccccc12	none (no result: HPGD block)
O=C(Cc1ccc2c(c1)OCCO2)c1c(O)cc(O)cc1O	HPGD block 20µM, ALDH1A1 inh inconclusive, HttQ103 aggreg inconclusive
COc1ccc(C/C(C)=N/NC(=O)c2ccc(Cl)cc2)cc1	ALDH1A1 inh 7.1µM (no result: HPGD block)
COc1ccccc1NC(=O)CN(Cc1ccco1)C(=O)c1ccc(=O)[nH]c1	none (no result: HPGD block, ALDH1A1 inh)
COc1ccccc1C(=O)NCc1ccc2c(c1)OCO2	HPGD block 14µM
N#CCCn1cc(/C=C/C(=O)O)c(-c2ccc(F)cc2)n1	none (no result: HPGD block)
C/C(=N\Nc1nc2ccccc2s1)c1cccs1	HPGD block 14µM
O=C(O)c1cccc(NC(=O)c2ccc3c(c2)C(=O)N(CC2CCCO2)C3=O)c1 (centres undefined)	ALDH1A1 inh inconclusive
CCOc1ccccc1CN1CCN(C2CCSCC2)CC1CCO (centres undefined)	none (no result: HPGD block)
Cc1[nH]c2ccccc2c1C(=O)C(=O)NCc1cccs1	none (no result: HPGD block)
O=C(c1ccco1)N1N=C(C2CCCCC2)CC1(O)C(F)(F)F (centres undefined)	ALDH1A1 inh 6.3µM, HttQ103 aggreg inconclusive (no result: HPGD block)
CCCCn1c(SCC(=O)NCc2ccco2)nnc1-c1ccco1	ALDH1A1 inh 20µM
O=CN1CCN(S(=O)(=O)c2ccc(Cl)c(C(=O)O)c2)CC1	none (no result: HPGD block)
Cc1cccc(Cl)c1NC(=O)N1CCCN(c2ncccc2[N+](=O)[O-])CC1	none (no result: HPGD block)
CCN1C(=O)/C(=C/C=C2\N(CC)c3cc(S(=O)(=O)N(C)C)ccc3N2c2ccccc2)SC1=S	none (no result: HPGD block, ALDH1A1 inh)
CC(NC(=S)Nc1ccc(F)cc1)C(c1cccs1)N1CCOCC1 (centres undefined)	none (no result: HPGD block)
Cc1onc(-c2c(Cl)cccc2Cl)c1C(=O)ONC(=O)c1cc(C(F)(F)F)cc(C(F)(F)F)c1	none (no result: HPGD block)
CC(C)n1c(O)c(/C=C2\C=Nc3ccccc32)sc1=Nc1ccccc1	none
CC(C)(C)c1ccc(C(=O)Nc2ccc(C=C(C#N)C#N)cc2)cc1	ALDH1A1 inh 4µM, KDM4E inh 11µM
Nc1c(C(=O)Nc2ccc(F)cc2)sc(=S)n1-c1ccccc1F	ALDH1A1 inh 13µM (no result: HPGD block)
COc1ccc(OC)c(S(=O)(=O)NCCc2csc(-c3cccnc3)n2)c1	none (no result: HPGD block, ALDH1A1 inh)
CCC(C)NC(=O)CS(=O)Cc1nc(-c2ccccc2C)oc1C (centres undefined)	none
COc1ccc2cnn(Cc3ccccc3)c(=O)c2c1OC	ALDH1A1 inh 3.5µM, HttQ103 aggreg inconclusive (no result: HPGD block)
O=C1CC(N(O)c2ccccc2)C(=O)N1c1ccc(Cl)c(Cl)c1 (centres undefined)	none (no result: HPGD block, ALDH1A1 inh)
O=C1C=C(Nc2ccc(O)cc2)C(=O)c2ccccc21	CBFb-RUNX1 inh inconclusive (no result: HPGD block)
COc1ccc(-n2c(C)cc(C(=O)NC3CCCCC3)c2C)cc1	HPGD block 1.1µM, ALDH1A1 inh 7.9µM, KDM4E inh inconclusive
CC(=O)Oc1oc(-c2ccccc2)nc1C=Nc1ccccc1	HPGD block 16µM, ALDH1A1 inh 18µM
O=c1c(F)cn(C2CCCO2)c(=O)n1Cc1ccc(Cl)cc1 (centres undefined)	none (no result: HPGD block)
CCOC(=O)C1(CC2CC2)CCN(S(=O)(=O)C[C@]23CC[C@H](CC2=O)C3(C)C)CC1	none (no result: HPGD block)
CC(C)CO/N=C1/C[C@@H](O)[C@@H](O)[C@@H]2[C@@H]3C(=O)N(Cc4ccccc4)C(=O)[C@H]3CC[C@H]12	none (no result: HPGD block, HttQ103 aggreg, KDM4E inh)
COc1ccc(/C(C)=N/NC(=O)CNC(=O)C2COc3ccccc3O2)c(OC)c1 (centres undefined)	none (no result: HPGD block, ALDH1A1 inh)
CCOC(=O)N1CCN(CC(=O)c2ccc3c(c2)CCN3C(C)=O)CC1	ALDH1A1 inh 25µM
COc1cccc(N=Nc2c(N)[nH]n3c(=O)c4c(nc23)CCCC4)c1	none (no result: HPGD block)
COc1ccc(Nc2oc(COc3ccc(C)cc3)nc2C#N)cc1	HPGD block 25µM, ALDH1A1 inh inconclusive
Cn1nc(-c2ccc(C(=O)O)cc2)c2ccccc2c1=O	HPGD block 7.9µM
Cc1cc(C)c(COCc2cc(/C=N/O)c(C)cc2C)cc1/C=N/O	HPGD block 14.1µM
N#CCC(=O)Nc1ccc(C(=O)OCC(=O)N(Cc2ccccc2)C2CCS(=O)(=O)C2)cc1 (centres undefined)	HTT cytoprotect inconclusive, ALDH1A1 inh inconclusive, KDM4E inh inconclusive (no result: HPGD block)
CCc1ccc(NC(=O)CCN2C(=O)c3cccnc3C2=O)cc1	none
CCOC(=O)c1c(NC(=O)CCC(=O)N2CCOCC2)sc2c1CC(C)(C)OC2	ALDH1A1 inh inconclusive
CCOc1ccccc1-n1nnnc1SCC(=O)Nc1cc(C)on1	ALDH1A1 inh 8.9µM
Cc1ccccc1NC(=S)c1nc2ccccc2[nH]1	KDM4E inh 18.9µM (no result: CBFb-RUNX1 inh)
COc1ccc(Cn2nnnc2CN2CCOCC2)cc1	none
Clc1ccccc1CN1CCN(/N=C/C=C\c2ccco2)CC1	ALDH1A1 inh 3.2µM, KDM4E inh inconclusive (no result: HPGD block)
CCOC(=O)C(=CNc1ccc(NC2=NCC(C)(C)S2)cc1)C(=O)OCC	KDM4E inh inconclusive (no result: HPGD block, ALDH1A1 inh)
C=CCc1cc(C)ccc1OCCOCCn1ccnc1	ALDH1A1 inh 25.1µM
CN(C)c1ccc(/C=N/NC(=O)CNC(=O)c2ccc3c(c2)OCCO3)cc1	ALDH1A1 inh inconclusive, KDM4E inh inconclusive (no result: HPGD block)
Cn1c(SCC(=O)N2CCCc3ccccc32)nnc1-c1c[nH]c2ccccc12	ALDH1A1 inh inconclusive
O=C(CSc1nnc(-c2cccs2)n1-c1ccccc1)N1CCCC1	HPGD block 25µM, ALDH1A1 inh inconclusive
O=C(CCCCCNC(=O)c1ccccc1)N/N=C/c1ccccc1O	HttQ103 aggreg inconclusive, KDM4E inh 25µM

Screening data as filed in PubChem.
